Source: PubChem BioAssay AID1159580 (chemical genetic matrix, 2015)
Among all 5,500 compounds or so, about 2,000 (36%) were called active. Inconclusive results (about 18%) are left out. No stated cut-off is given here; in the data, active means normalized growth mostly below about 0.91 (no sharp cut-off); inconclusive means no clear call, values can overlap the other calls; inactive means mostly above about 0.92. The list shows a part of the results.

Assay: chemical genetic growth profiling, strain panel (AID 1159580);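 further: tested at 20 µM; growth read once vehicle control cultures reached saturation at 30 °C; 1 = growth at the plate median or of vehicle wells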
Conditions: S. cerevisiae deletion strains, growth OD
[1] = locus YAL013W, strain DEP1, stronger effect = lower value
[2] = locus YBR229C, strain ROT2, stronger effect = lower value
[3] = locus YDL101C, strain DUN1, stronger effect = lower value
[4] = locus YEL061C, strain CIN8, stronger effect = lower value
[5] = locus YLR039C, strain RIC1, stronger effect = lower value

Measured: normalized growth

COc1cc(O)c(C(=O)c2ccccc2)cc1O
inactive: [1] 1.02 | locus YAL021C, strain ccr4, stronger effect = lower value 1.01 | locus YAL026C, strain drs2, stronger effect = lower value 0.963 | locus YAL030W, strain snc1, stronger effect = lower value 1.01 | locus YBL061C, strain skt5, stronger effect = lower value 1.01 | locus YBR009C, strain hhf1, stronger effect = lower value 0.969 | locus YBR021W, strain FUR4, stronger effect = lower value 1.07 | locus YBR023C, strain chs3, stronger effect = lower value 0.985 | locus YBR171W, strain sec66, stronger effect = lower value 1.01 | [2] 1.02 | locus YBR231C, strain swc5, stronger effect = lower value 1.01 | locus YBR279W, strain paf1, stronger effect = lower value 0.988 | locus YCL011C, strain gbp2, stronger effect = lower value 0.971 | locus YCL016C, strain dcc1, stronger effect = lower value 0.965 | locus YCL029C, strain bik1, stronger effect = lower value 0.978 | locus YCL069W, strain vba3, stronger effect = lower value 0.996 | locus YCR088W, strain abp1, stronger effect = lower value 1 | locus YDL005C, strain med2, stronger effect = lower value 1.01 | locus YDL035C, strain GPR1, stronger effect = lower value 1.07 | locus YDL040C, strain nat1, stronger effect = lower value 1 | locus YDL074C, strain BRE1, stronger effect = lower value 1.01 | [3] 0.998 | locus YDL185W, strain tfp1, stronger effect = lower value 0.972 | locus YDL192W, strain arf1, stronger effect = lower value 0.971 | locus YDR001C, strain nth1, stronger effect = lower value 1.02 | locus YDR069C, strain doa4, stronger effect = lower value 1.02 | locus YDR101C, strain arx1, stronger effect = lower value 1.01 | locus YDR137W, strain rgp1, stronger effect = lower value 0.857 | locus YDR159W, strain sac3, stronger effect = lower value 0.973 | locus YDR162C, strain NBP2, stronger effect = lower value 1.02 | locus YDR195W, strain ref2 1.03 | locus YDR297W, strain sur2, stronger effect = lower value 0.99 | locus YDR318W, strain mcm21, stronger effect = lower value 0.963 | locus YDR334W, strain swr1, stronger effect = lower value 1.03 | locus YDR335W, strain msn5, stronger effect = lower value 0.988 | locus YDR388W, stronger effect = lower value 0.979 | locus YDR502C, strain sam2, stronger effect = lower value 0.965 | locus YEL003W, strain gim4, stronger effect = lower value 0.985 | locus YEL037C, strain rad23, stronger effect = lower value 1.01 | locus YEL061C, strain CIN8 (second series), stronger effect = lower value 1.01 | [4] 1.03 | locus YER015W, strain faa2, stronger effect = lower value 0.966 | locus YER016W, strain bim1, stronger effect = lower value 1 | locus YER110C, stronger effect = lower value 0.964 | locus YER111C, strain swi4, stronger effect = lower value 1.02 | locus YER155C, strain BEM2, stronger effect = lower value 1.01 | locus YER167W, strain BCK2, stronger effect = lower value 1 | locus YFR010W, strain ubp6, stronger effect = lower value 1.03 | locus YGL078C, strain dbp3, stronger effect = lower value 0.937 | locus YGL086W, strain mad1, stronger effect = lower value 0.974 | locus YGL167C, strain pmr1, stronger effect = lower value 0.999 | locus YGL173C, strain kem1, stronger effect = lower value 1 | locus YGL227W, strain vid30, stronger effect = lower value 1.01 | locus YGL240W, strain doc1, stronger effect = lower value 0.944 | locus YGL248W, strain PDE1, stronger effect = lower value 1.05 | locus YGL253W, strain hxk2, stronger effect = lower value 1.04 | locus YGR135W, strain pre9, stronger effect = lower value 0.923 | locus YGR252W, strain gcn5, stronger effect = lower value 1 | locus YHR013C, strain ard1, stronger effect = lower value 1.05 | locus YHR027C, strain rpn1, stronger effect = lower value 1.02 | locus YHR079C, strain IRE1 (second series), stronger effect = lower value 0.959 | locus YHR094C, strain hxt1, stronger effect = lower value 0.974 | locus YHR129C, strain ARP1, stronger effect = lower value 1.02 | locus YHR142W, strain chs7, stronger effect = lower value 1.01 | locus YHR200W, strain rpn10, stronger effect = lower value 0.968 | locus YIL066C, strain RNR3, stronger effect = lower value 1.03 | locus YIL073C, strain SPO22, stronger effect = lower value 1 | locus YIL125W, strain kgd1, stronger effect = lower value 1 | locus YIR030C, strain dcg1, stronger effect = lower value 0.976 | locus YJL092W, strain hpr5, stronger effect = lower value 1.01 | locus YJL095W, strain BCK1 (second series), stronger effect = lower value 0.996 | locus YJL095W, strain BCK1, stronger effect = lower value 0.978 | locus YJL115W, strain asf1, stronger effect = lower value 1.02 | locus YJL129C, strain trk1, stronger effect = lower value 0.948 | locus YJL134W, strain LCB3, stronger effect = lower value 1 | locus YJL154C, strain vps35, stronger effect = lower value 1.02 | locus YJL164C, strain tpk1, stronger effect = lower value 0.958 | locus YJL166W, strain qcr8, stronger effect = lower value 0.993 | locus YJL168C, strain set2, stronger effect = lower value 0.989 | locus YJL187C, strain SWE1 (second series), stronger effect = lower value 0.993 | locus YJL187C, strain SWE1, stronger effect = lower value 0.996 | locus YKL009W, strain mrt4, stronger effect = lower value 0.892 | locus YKL068W, stronger effect = lower value 0.982 | locus YKL085W, strain MDH1 (second series), stronger effect = lower value 0.97 | locus YKL085W, strain MDH1, stronger effect = lower value 0.97 | locus YKL160W, strain elf1, stronger effect = lower value 0.945 | locus YKR001C, strain vps1, stronger effect = lower value 1.01 | locus YKR026C, strain gcn3, stronger effect = lower value 1.02 | locus YKR091W, strain srl3, stronger effect = lower value 1.01 | locus YLL001W, strain dnm1, stronger effect = lower value 0.951 | locus YLL026W, stronger effect = lower value 1.01 | locus YLL041C, strain sdh2, stronger effect = lower value 1.01 | locus YLR027C, strain aat2, stronger effect = lower value 1.01 | [5] 0.963 | locus YLR058C, strain SHM2, stronger effect = lower value 1.01 | locus YLR102C, strain apc9, stronger effect = lower value 0.97 | locus YLR221C, strain rsa3, stronger effect = lower value 0.988 | locus YLR258W, strain gsy2, stronger effect = lower value 0.962 | locus YLR268W, strain sec22, stronger effect = lower value 0.976 | locus YLR320W, strain mms22, stronger effect = lower value 0.944 | locus YLR330W, strain CHS5, stronger effect = lower value 1.02 | locus YLR342W, strain FKS1, stronger effect = lower value 0.993 | locus YLR357W, strain rsc2, stronger effect = lower value 0.994 | locus YLR370C, strain arc18, stronger effect = lower value 1 | locus YLR371W, strain rom2, stronger effect = lower value 0.966 | locus YLR384C, strain iki3, stronger effect = lower value 0.996 | locus YLR418C, strain cdc73, stronger effect = lower value 1.03 | locus YML016C, strain PPZ1, stronger effect = lower value 1.01 | locus YML032C, strain rad52, stronger effect = lower value 0.967 | locus YML120C, strain ndi1, stronger effect = lower value 0.965 | locus YML124C, strain tub3, stronger effect = lower value 0.97 | locus YMR058W, strain fet3, stronger effect = lower value 1.02 | locus YMR078C, strain ctf18, stronger effect = lower value 0.952 | locus YMR125W, strain sto1, stronger effect = lower value 1.01 | locus YMR129W, stronger effect = lower value 1 | locus YMR205C, strain PFK2, stronger effect = lower value 0.991 | locus YMR223W, strain ubp8, stronger effect = lower value 0.932 | locus YMR231W, strain pep5, stronger effect = lower value 1.01 | locus YMR307W, strain GAS1, stronger effect = lower value 1.19 | locus YNL067W, strain RPL9B, stronger effect = lower value 1.01 | locus YNL071W, strain lat1, stronger effect = lower value 0.982 | locus YNL209W, strain ssb2, stronger effect = lower value 0.947 | locus YNL233W, strain BNI4, stronger effect = lower value 1.04 | locus YNL248C, strain rpa49, stronger effect = lower value 1.03 | locus YNL250W, strain rad50, stronger effect = lower value 0.924 | locus YNL271C, strain bni1, stronger effect = lower value 0.951 | locus YNL298W, strain CLA4, stronger effect = lower value 0.995 | locus YNL307C, strain MCK1, stronger effect = lower value 0.971 | locus YNL322C, strain KRE1 (second series), stronger effect = lower value 0.973 | locus YNR049C, strain mso1, stronger effect = lower value 1.03 | locus YNR052C, strain pop2, stronger effect = lower value 0.96 | locus YOL012C, strain htz1 1.3 | locus YOL147C, strain pex11, stronger effect = lower value 0.979 | locus YOR001W, strain rrp6, stronger effect = lower value 0.995 | locus YOR061W, strain CKA2, stronger effect = lower value 1.01 | locus YOR069W, strain VPS5, stronger effect = lower value 0.999 | locus YOR070C, strain gyp1, stronger effect = lower value 0.983 | locus YOR080W, strain dia2, stronger effect = lower value 1.02 | locus YOR083W, strain WHI5, stronger effect = lower value 0.933 | locus YOR106W, strain vam3, stronger effect = lower value 0.917 | locus YOR136W, strain idh2, stronger effect = lower value 0.977 | locus YOR144C, strain elg1, stronger effect = lower value 0.976 | locus YOR184W, strain ser1, stronger effect = lower value 1.07 | locus YOR265W, strain rbl2, stronger effect = lower value 1.01 | locus YOR270C, strain vph1, stronger effect = lower value 0.974 | locus YOR290C, strain snf2, stronger effect = lower value 0.946 | locus YOR316C, strain cot1, stronger effect = lower value 0.958 | locus YPL051W, strain arl3, stronger effect = lower value 0.924 | locus YPL078C, strain atp4, stronger effect = lower value 0.952 | locus YPL106C, strain sse1, stronger effect = lower value 0.943 | locus YPL240C, strain hsp82, stronger effect = lower value 0.997 | locus YPR119W, strain clb2, stronger effect = lower value 0.95 | locus YPR141C, strain kar3, stronger effect = lower value 0.96 | locus YPR163C, strain tif3, stronger effect = lower value 0.94 | locus YPR167C, strain met16, stronger effect = lower value 0.953 | strain wtn01, stronger effect = lower value 0.998
active: locus YDR392W, strain spt3, stronger effect = lower value 0.705 | locus YER155C, strain BEM2 (second series), stronger effect = lower value 0.764 | locus YLR262C, strain YPT6 (second series), stronger effect = lower value 0.768

COC(=O)c1cc(OC)c(OC)c(OC)c1NS(=O)(=O)c1cc(OC)ccc1OC
inactive: [1] 0.999 | [2] 0.999 | locus YCL061C, strain MRC1, stronger effect = lower value 0.974 | [3] 0.968 | locus YDL134C, strain PPH21, stronger effect = lower value 1.02 | locus YDR150W, strain NUM1, stronger effect = lower value 0.984 | [4] 1.03 | locus YGR078C, strain PAC10, stronger effect = lower value 0.983 | locus YGR229C, strain SMI1, stronger effect = lower value 1.01 | locus YHR030C, strain SLT2, stronger effect = lower value 0.965 | locus YHR087W, strain rtc3, stronger effect = lower value 1.03 | locus YJR043C, strain POL32, stronger effect = lower value 0.987 | locus YJR075W, strain HOC1, stronger effect = lower value 0.992 | [5] 0.984 | locus YLR058C, strain SHM2 (second series), stronger effect = lower value 1.02 | locus YLR085C, strain ARP6, stronger effect = lower value 1.02 | locus YLR262C, strain YPT6, stronger effect = lower value 1.02 | locus YML094W, strain GIM5, stronger effect = lower value 1.04 | locus YMR219W, strain ESC1, stronger effect = lower value 1 | locus YMR263W, strain SAP30, stronger effect = lower value 1 | locus YNL128W, strain TEP1, stronger effect = lower value 1 | locus YNL153C, strain GIM3, stronger effect = lower value 0.992 | locus YNL298W, strain CLA4 (second series), stronger effect = lower value 0.987 | locus YNL322C, strain KRE1, stronger effect = lower value 0.996 | locus YNR030W, strain Alg12, stronger effect = lower value 1.01 | locus YOL006C, strain TOP1, stronger effect = lower value 0.981 | locus YPL055C, strain LGE1, stronger effect = lower value 1.03 | locus YPL241C, strain CIN2, stronger effect = lower value 0.983 | locus YPR135W, strain CTF4, stronger effect = lower value 0.969
